According to US20060069055, “Delivery of polynucleotides” (published 2006):

target: NF-kB p65/p50 heterodimer (Homo sapiens, UniProt Q04206;P19838 Q04206:1-551,P19838:1-433); assay: EMSA; Table 3 gives 58 for PO; details: protein: extract; tags: nuclear extract of LPS-stimulated THP-1 cells; dsDNA, one strand shown
Description: The EMSA assay was employed to characterize oligonucleotide decoys for the NF-κB transcription factor. […] Using the above modified oligonucleotides to compete for binding for the above-mentioned NF-κB family members, it was possible to compare the binding affinity of these oligonucleotides against the high affinity radiolabeled probe and each other. This assay has also enabled the design of a decoy which selectively binds particular members of the NF-κB family. By using increasing concentrations of various oligonucleotides, it was observed that, by deleting or changing targeted residues in the binding site, it was possible to specifically decrease the binding of the decoy molecule to p50/p50 homodimers, while retaining the affinity for p65/p50 and cRel/p50 heterodimers.
The NF-κB gel shift assays (EMSA) were performed as follows. A double-stranded oligonucleotide containing a consensus NF-κB binding site (5′ […].GGC 3′) (SEQ ID NO: 26) was end-labeled with γ³²P-ATP using T4 Polynucleotide Kinase (Promega). […] The dried gels were imaged and quantitated using a Typhoon 8600 Phosphorlmager (Amersham) and ImageQuant software. […]

NF-kB p65/p50 heterodimer, sequence (Q04206 whole entry, chain 1 of 2): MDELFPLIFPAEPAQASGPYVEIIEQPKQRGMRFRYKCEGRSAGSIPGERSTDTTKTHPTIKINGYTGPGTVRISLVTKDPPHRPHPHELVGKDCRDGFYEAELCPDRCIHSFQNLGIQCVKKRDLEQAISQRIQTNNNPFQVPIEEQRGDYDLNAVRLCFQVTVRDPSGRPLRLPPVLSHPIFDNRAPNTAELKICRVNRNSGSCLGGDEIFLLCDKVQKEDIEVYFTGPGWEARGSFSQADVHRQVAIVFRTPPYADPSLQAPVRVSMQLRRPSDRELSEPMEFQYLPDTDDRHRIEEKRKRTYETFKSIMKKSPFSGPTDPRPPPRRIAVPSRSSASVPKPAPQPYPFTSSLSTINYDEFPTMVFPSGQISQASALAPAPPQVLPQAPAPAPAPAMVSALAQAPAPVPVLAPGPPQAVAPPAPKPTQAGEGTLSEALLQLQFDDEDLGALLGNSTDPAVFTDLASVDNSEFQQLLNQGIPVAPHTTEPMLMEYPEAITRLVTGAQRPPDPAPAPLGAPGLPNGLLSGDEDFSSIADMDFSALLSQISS
NF-kB p65/p50 heterodimer, sequence (P19838 1-433, chain 2 of 2): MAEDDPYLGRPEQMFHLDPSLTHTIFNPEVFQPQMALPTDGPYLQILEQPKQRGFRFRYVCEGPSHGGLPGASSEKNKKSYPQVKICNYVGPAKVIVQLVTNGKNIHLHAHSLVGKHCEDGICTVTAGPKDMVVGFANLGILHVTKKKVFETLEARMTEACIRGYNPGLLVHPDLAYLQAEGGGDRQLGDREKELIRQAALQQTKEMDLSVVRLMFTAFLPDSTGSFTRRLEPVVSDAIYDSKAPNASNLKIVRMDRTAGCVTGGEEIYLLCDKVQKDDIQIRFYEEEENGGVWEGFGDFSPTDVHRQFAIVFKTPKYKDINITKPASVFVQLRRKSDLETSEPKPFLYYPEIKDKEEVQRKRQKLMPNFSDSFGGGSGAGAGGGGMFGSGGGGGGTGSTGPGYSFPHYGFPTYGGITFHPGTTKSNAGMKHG

Sequence | IC50
AGTTGAGGACTTTCCAGGC | 62.4 fold molar excess
